Screens: PubChem BioAssay, National Center for Advancing Translational Sciences (NCATS)
GoLoco inh red = RGS12 GoLoco-Gai1 interaction inhibition | 230,000 tested, 0.44% active | Potency, µM (series often up to 61.6 µM), for inactives: at the highest dose activity, negative = inhibition, most hits filed as inhibitors | AID 880 | Gai1:RGS12 GoLoco peptide FP, rhodamine, 10 min; active = well fitted inhibition curve with a large enough effect, not every such curve was filed as active; inactive = no such curve, though single readings can be large or run the other way; note: nearly all actives have a fitted effect of over 30% in size
TRb-SRC2 inh = TRbeta-SRC2 interaction inhibition | TRbeta-SRC2 peptide binding, fluorescence polarization; receptor liganded with 1 µM T3 | Potency, µM (top dose mostly 106 µM), inactives show at the highest dose activity change, negative = inhibition, most hits filed as inhibitors | 280,000 tested, 0.065% active | AID 1469;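 note: plate controls were bound peptide for no effect and peptide without receptor for full effect; nearly all actives have a fitted effect of over 50% in size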
Target sequence (P10828 whole entry, looked up): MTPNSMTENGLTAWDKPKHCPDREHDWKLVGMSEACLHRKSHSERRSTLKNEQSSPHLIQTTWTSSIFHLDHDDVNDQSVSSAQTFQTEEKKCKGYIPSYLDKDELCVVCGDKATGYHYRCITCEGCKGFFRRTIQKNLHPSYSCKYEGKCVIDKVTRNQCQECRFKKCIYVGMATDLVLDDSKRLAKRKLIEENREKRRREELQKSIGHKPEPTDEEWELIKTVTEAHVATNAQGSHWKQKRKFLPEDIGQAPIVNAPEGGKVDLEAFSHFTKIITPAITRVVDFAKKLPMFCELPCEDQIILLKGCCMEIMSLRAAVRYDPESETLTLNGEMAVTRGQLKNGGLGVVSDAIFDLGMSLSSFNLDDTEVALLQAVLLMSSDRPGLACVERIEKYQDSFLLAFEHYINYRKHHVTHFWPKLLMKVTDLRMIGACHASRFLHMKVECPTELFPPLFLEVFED
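Binding of a 20-amino-acid Texas Red SRC2 peptide (20 nM) to TRb ligand-binding domain (0.6 uM) with agonist T3 at 1 uM was followed by fluorescence polarization after a 5 hr room-temperature incubation.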
RECQ1 inh = RECQ1 (human) helicase inhibition | P46063 | RECQ1 DNA unwinding, red fluorescence kinetic read | Potency, µM (top dose mostly 57.3 µM), for inactives: top-dose activity, negative = inhibition, hits mostly inhibitors | 240,000 tested, 0.54% active | AID 2549;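 note: plate controls were vehicle for no effect and no enzyme for full effect; nearly all actives have a fitted effect of over 30% in size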
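50 nM RECQ1T1 preincubated 15 min with compound in Tris pH 8.0 buffer with MgCl2, DTT, Tween-20 and 2.5 ug/ml poly(dI-dC); started with 200 nM TAMRA/BHQ-2 forked duplex and 2 mM ATP. Unwinding read as fluorescence (525/598 nm), two reads 2 h apart.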
APE1 inh = blocks human APE1 abasic DNA cleavage. P27695. recombinant APE1, TAMRA/BHQ-2 abasic DNA cleavage fluorescence. Potency, µM (series often up to 65.8 µM), for the others: at the top dose activity change, negative = inhibition, hits mostly inhibitors. 350,000 tested, 0.35% active. AID 2517;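 note: plate controls were vehicle for no effect and reference inhibitor for full effect; nearly all actives have a fitted effect of over 55% in size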
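Endonuclease cleavage of a quenched abasic-site DNA duplex (50 nM) by APE1 (0.75 nM) was tracked by TAMRA dequenching. Compounds were preincubated with enzyme 15 min at room temperature; data normalized to buffer-only and DMSO wells plus NSC13755 control.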
BLM inh = Bloom syndrome helicase (human) inhibition. Potency, µM (doses to about 56.1 µM), without a hit: at the top dose activity change, negative = inhibition, most hits filed as inhibitors. P54132. 350,000 tested, 0.2% active. recombinant BLM DNA unwinding, fluorescence dequenching. AID 2528;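 note: plate controls were vehicle for no effect and no enzyme for full effect; nearly all actives have a fitted effect of over 35% in size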
TR SRC2 fluor cs = Texas Red fluorescence interference in TRb-SRC2 counter-screen | TRb/SRC2 Texas Red total fluorescence interference | AID 1479 | Potency, µM (titrated, usually from 106 µM), inactives show at the top dose fluorescence change, negative = quenching | 280,000 tested, 0.29% active; active = well fitted curve in either direction with a large enough effect; inconclusive = small, poorly fitted or top-dose-only effect
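Flags fluorescent or light-absorbing compounds by total fluorescence, S + 2P, at 555 nm excitation and 632 nm emission. Mixture: 20 nM Texas Red SRC2 peptide, 0.6 uM human TRb LBD, 1 uM T3, 5% DMSO; compound exposure 5 h at ambient temperature.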
* hit, by the source's call; i = inactive; ? = inconclusive; / = no result given; ! = not active in a repeat; [ ] = dose if it differs, or a comment. An excerpt weighted towards active compounds, which were near 0.9% of everything screened. Unless noted, calls come from the whole dose curve; as a rule, active = well fitted curve in the direction sought with a large enough effect; inconclusive = small, poorly fitted or top-dose-only effect, or another doubt; inactive = no such curve, though single readings can be large; an effect the other way counts as inactive or inconclusive. Unless noted, % is set by controls: 0 for no effect and ±100 for the full control effect; potency is the fitted concentration of half-maximal effect.

SMILES	GoLoco inh red	TRb-SRC2 inh	RECQ1 inh	APE1 inh	BLM inh	TR SRC2 fluor cs
CC1(C)CC(N2CCCCC2)=CC(=[N+]2CCCCC2)C1	2.5µM*	2%	1%	-7%	2%	-3%
COc1ccccc1CNc1nc2nc(C)c(Cl)c(C)n2n1	/	-18%[53 µM]	/	/	-2%	0.022µM*[quencher]
COc1cc([C@@H]2c3cc4c(cc3[C@@H](OC3OC5COC(C)OC5C(O)C3O)[C@H]3COC(=O)[C@H]23)OCO4)cc(OC)c1O (stereo partly specified)	-17%	1%	-15%	-1%	/	-1%
CCOC(=O)c1ccccc1NC(=O)NC(C)c1c(-n2cccc2)sc(C)c1C (stereo unspecified)	/	-14%	/	/	-4%	22µM*[quencher]
Cc1ccc(/C=N/n2c(=O)c(C(C)(C)C)nn3cnnc23)cc1	11%	?	-6%	0%	-5%	0.079µM*[quencher]
O=C(c1ccc(Cl)cc1)c1ccc(Cl)cc1	/	0%[201 µM]	/	/	/	-1%[201 µM]
COc1cc(CCC(O)CC(=O)CCc2ccccc2)ccc1O (stereo unspecified)	-2%	-2%	-10%	14µM*	-15%	0%
Cc1ccc(/C=C/c2nc3sc(C(=O)O)c(C)c3c(=O)[nH]2)cc1[N+](=O)[O-]	/	/	/	8.4µM*	-9%	/
COc1ccc([N+](=O)[O-])cc1NC(=O)COC(=O)Cc1cc(OC)c(OC)c(OC)c1	0%	10%	1%	1%	-6%	4%
CC(=O)c1c(C(C)=O)c(C)n(-c2ccc(N)c(C)c2)c1C	-4%	22µM*	-9%	1%	1%	45µM*[fluorescent]
Cc1ccc(S(=O)(=O)/N=C2\C=C(Nc3cccc(C(=O)O)c3)C(=O)c3ccccc32)c(C)c1	/	/	/	53%	25µM*	/
CCC(=O)N1CCc2cc(Br)cc(S(=O)(=O)N3CCCC(C(=O)N(C)c4ccc(Br)cc4)C3)c21 (stereo unspecified)	/	-4%	/	/	-10%	178µM*[quencher]
O=C(COc1ccc(/C=N/NC(=O)c2ccncc2)cc1)Nc1ccc([N+](=O)[O-])cc1	/	/	/	18%[12.4 µM]	-1%	/
CCC[C@@H]1C[C@@H](C(=O)N[C@@H]([C@H]2O[C@H](SC)[C@H](O)[C@@H](O)[C@H]2O)[C@H](C)Cl)N(C)C1	/	/	/	0%[21 µM]	/	/
Nc1nc(Sc2ccc([N+](=O)[O-])c3nonc23)c2[nH]cnc2n1	1.6µM*	/	/	/	/	/
CCCS(=O)(=O)N1CC(=O)N(c2cc(C)ccc2C)C(C)(C(=O)NC2CCCCCC2)C1 (stereo unspecified)	/	-10%	/	/	0%	25µM*[quencher]
C[C@@H]1C/C=C/C=C/C=C/C=C/[C@H](O[C@@H]2O[C@H](C)[C@@H](O)[C@H](N)[C@@H]2O)C[C@@H]2O[C@](O)(C[C@@H](O)C[C@H]3O[C@@H]3/C=C/C(=O)O1)C[C@H](O)[C@H]2C(=O)O	/	/	/	0%[21 µM]	/	/
COC(=O)[C@H](COC(C)(C)C)NC(=O)O[C@H]1C(=O)c2cc(OC)ccc2O[C@@H]1c1ccc(OC)c(Br)c1	6%	0%	0%	1%	-3%	0%
CCC(C(=O)Nc1ccccc1OC)n1c(C(=O)OC)cc2sc(Cl)cc21 (stereo unspecified)	/	-19%	/	/	-10%	20µM*[quencher]
CCOc1ccc(CC(=O)Nc2ccc3nc(N4CCCCC4)cc(C)c3c2)cc1OCC	/	10%	/	/	-4%	?
C[C@H]1c2cccc(O)c2C(O)=C2C(=O)C3(O)C(O)=C(C(N)=O)C(=O)[C@@H](N(C)C)[C@@H]3[C@@H](O)[C@@H]21 (stereo partly specified)	/	/	/	-7%	/	/
CC(=O)[C@@H]1[C@H]2[C@H](C(=O)[C@H]3OC[C@@H]2O3)[C@H]2C=Cc3ccccc3N21	10%	6%	32µM*	-6%	-16%	35µM*[fluorescent]
COc1cc(/C=C/C(=O)Nc2nnc(C(C)(C)C)s2)cc(OC)c1OC	7%	3%	-14%	24%	-5%	-3%
CC(C)c1ncc([N+](=O)[O-])n1C	/	/	/	/	1%	/
C[N+]1(CCOc2ccc([N+](=O)[O-])cc2)CCOCC1	18µM*	-9%	-7%	3%	2%	-4%
SMILES	GoLoco inh red	TRb-SRC2 inh	RECQ1 inh	APE1 inh	BLM inh	TR SRC2 fluor cs
NC(=O)C(=CNc1nc(-c2ccc(Cl)c(Cl)c2)cs1)C(N)=O	-6%	-3%	3.5µM*	0.63µM*	?	-9%
Oc1ccc(NCc2cccc(OCc3ccccc3)c2)cc1	-18%	32µM*	-10%	-11%	?	-9%
NS(=O)(=O)c1ccc(CCNC(=O)CSc2nc3ccsc3c(=O)n2CC(=O)O)cc1	-4%	-6%	-6%	12%	6%	2%
Cc1cccc(N2CCN(C(=O)Cn3c(=O)[nH]c4ccsc4c3=O)CC2C)c1 (stereo unspecified)	10%	3%	-3%	3%	-2%	0%
CCOC(=O)CC(NC(=O)c1cc2cc(Cl)ccc2oc1=O)c1ccc(C)cc1 (stereo unspecified)	/	-10%	/	/	-1%	14µM*[quencher]
COc1ccc(NC(=O)c2c(C)oc3ccc(O)c(CN4CCCCCC4)c23)cc1Cl	/	-8%	/	/	-5%	794µM*[quencher]
Nc1ccc2c(c1)-c1ccccc1S(=O)(=O)N2	2µM*	-7%	?	-5%	-1%	-5%
C#CCOCCOCCOCCNc1nc(N2CCN(C(=O)[C@H](Cc3ccc(O)cc3)n3cc(CCO)nn3)CC2)nc(N2CCN(C(=O)[C@H](Cc3ccc(O)cc3)n3cc(CCO)nn3)CC2)n1	6%	8%	32µM*	-9%	-16%	-3%
COc1cc(OC)c2c(O)c3c(c(-c4c5c(c(O)c6c(OC)cc(OC)cc46)CO[C@@H](C)[C@H]5O)c2c1)[C@H](O)[C@H](C)OC3	218%	10%	25µM*	?	?	9%
O=C(C(Cc1ccccc1)n1cccc1)N1CCN(c2cccc(Cl)c2)CC1 (stereo unspecified)	-3%	11%	-15%	-6%	-10%	-1%
Cc1cc(C)c2c(=O)n(CC(=O)NCCCN3CCN(c4ccccc4F)CC3)sc2n1	20µM*	-20%	-3%	-6%	2%	-3%
N=c1oc2c3c4c(cc2cc1C(=O)Nc1ccccc1)CCCN4CCC3	4µM*	-12%	-12%	-1%	-4%	1%
Cc1cc([N+](=O)[O-])nn1CC(=O)NCCCN1CCOCC1	/	/	/	14%	-3%	/
Cc1ccc(CN(Cc2ccco2)C(=O)c2oc3ccc(C)cc3c2C)cc1	/	0%	/	/	-8%	4%
COc1ccc(-c2noc(CSc3nnc(-c4ccncc4)n3-c3ccc(C)cc3)n2)cc1	/	7%	/	/	-1%	-19%
CCSC1=NC(=O)/C(=C2/C=Cc3ccccc3N2CC)S1	1.3µM*	2%	-5%	1%	-4%	-2%
